# Rows were chosen to be rich in hits. Some 12% of all compounds tested hit in one or more screens of this group.
# Pf growth 96h = P. falciparum growth inhibition at 96 hour, primary screen for plastid delayed-death inhibitors. P. falciparum luciferase reporter growth, 96 h. Potency, µM (series often up to 28.7 µM), for inactives: at the top dose activity change, negative = inhibition, usual class: inhibitors. 320,000 compounds, 6.9% hits; also: % is scaled to controls: 0 for no effect and ±100 for the full control effect
#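 Erythrocytes infected with luciferase-expressing P. falciparum were dispensed at 2% hematocrit and 0.05% parasitemia (final), then incubated with compounds 96 hours at 37 C in 5% CO2. Luminescence after detection reagent addition reported growth.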
# Sm TGR inh = inhibitors of Schistosoma mansoni thioredoxin glutathione reductase. Q962Y6. purified TGR, DTNB reduction, TNB absorbance 405 nm. Potency, µM (titrated, usually from 114 µM), for the others: at the highest dose activity change, negative = inhibition, actives largely listed as inhibitors. 360,000 compounds, 3% hits. AID 485364; also: % is scaled to controls: 0 for no effect and ±100 for the full control effect; nearly all actives have a fitted effect of over 60% in size
#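 Kinetic colorimetric format: TGR-catalysed, NADPH-driven DTNB reduction monitored via TNB absorbance. Enzyme dispensed at 20 nM; compound exposure 15 min at room temperature before reaction start.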
# Pf growth 48h = P. falciparum growth inhibition at 48 hours (one generation); Potency, µM (doses to about 28.7 µM), for inactives: at the highest dose activity change, negative = inhibition, usual class: inhibitors; P. falciparum luciferase growth in erythrocytes, 48 h; 310,000 compounds, 5.9% hits; also: % is scaled to controls: 0 for no effect and ±100 for the full control effect
#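 Luminescence readout; reporter = integrated firefly luciferase in P. falciparum. RBC culture at 2% hematocrit, 0.1% parasitemia final, 37 C/5% CO2; decreased signal taken as growth inhibition.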
# SARS PLP yeast = blocks SARS-CoV papain-like protease in a yeast assay | Potency, µM (titrated, usually from 32.9 µM), inactives show at the top dose activity, positive = growth rescue, most hits filed as activators | S. cerevisiae expressing SARS-CoV PLpro, growth rescue | AID 485353 | 330,000 compounds, 0.19% hits; calls by dose curve; also: 0% is about no effect; nearly all actives have a fitted effect of over 55% in size
# * = called active by the depositor; ? = inconclusive; . = no result given; [ ] = dose if it differs, or a comment. Unless noted, calls follow the shape of the dose curve; as a rule, active = well fitted curve in the direction sought with a large enough effect; inconclusive = small, poorly fitted or top-dose-only effect, or another doubt; inactive = no such curve, though single readings can be large; an effect the other way counts as inactive or inconclusive. Potency is read from the fitted curve at half-maximal effect.
SMILES,Pf growth 96h,Sm TGR inh,Pf growth 48h,SARS PLP yeast
C/C(CC(=O)N1CCN(C=O)CC1)=N\NC(=O)c1cc2ccccc2cc1O,-9%,-21%,-10%,14µM*
O=C(c1cccc(S(=O)(=O)N2CCN(c3ccccc3)CC2)c1)N1CCN(c2ccccc2O)CC1,?,0%,10µM*,0%
CC(CC(=O)NCc1ccc(Cl)cc1)c1ccccc1 (centres undefined),?,-35%,14%,-2%
Cc1ccc(NC(=O)COc2cccc(-n3cnnn3)c2)cc1S(=O)(=O)N1CCOCC1,?,1%,13µM*,0%
c1ccc(-c2cc(-c3ccccc3)[n+](-c3ccccc3)c(-c3ccccc3)c2)cc1,0.37µM*,11%,0.29µM*,1%
CCCCCCn1c(SCC(=O)c2c(N)n(C)c(=O)n(C)c2=O)nc2ccccc21,0.93µM*,-11%,.,-3%
COc1ccc(C(=O)Nc2ccnn2C2CCN(C(=O)CCC(F)(F)F)CC2)cc1,34%,27%,22%,2%
O=C(CN1N=C(c2ccc(Cl)cc2)CCC1=O)NCCc1ccc(Cl)cc1,.,-2%,.,.
COC(=O)C1=C(N)Oc2c(c(=O)oc3ccccc23)[C@]12C(=O)N(C)c1ccccc12,-3%,-4%,0%,5%
C=CCNC(=S)N/N=C/c1ccc(N(CC)Cc2ccccc2)cc1,0%,-1%,6.6µM*,?
Cc1ccccc1Cn1c(=O)n(CCCCC(=O)NCc2ccc3c(c2)OCO3)c(=O)c2ccccc21,.,-1%,.,.
O=C(CCCN1C(=O)/C(=C/c2ccccc2Cl)SC1=S)NNC(=O)c1cccnc1,?,22%,9.3µM*,-1%
CN1C(=CC=C2C=C(I)C(=O)C(I)=C2)C(C)(C)c2ccccc21,2.1µM*,-8%,3.3µM*,-2%
CCCCC[C@H](O)/C=C\[C@@H]1[C@H](O)CC(=O)[C@@H]1CCCCCCC(=O)O,5.1µM*,.,?,.
O=C(O)c1ccc(Nc2nc3ccccc3n3cnnc23)cc1,.,8%,.,.
COc1ccc(C(C(C(=O)c2cccs2)N2CCOCC2)N2CCOCC2)cc1OC (centres undefined),?,?,19%,1%
CCC(C)NC(=O)c1ccc2c(c1)S(=O)(=O)c1ccccc1C2=O (centres undefined),-21%,18µM*,19%,0%
CC(=O)c1ccc(-c2nnc(CCC(=O)N(C)Cc3cccc4cnccc34)o2)s1,?,40µM*,?,-1%
Cc1ccccc1N1C(=O)C2ON(c3ccccc3)C(c3cccnc3)C2C1=O (centres undefined),-15%,?,7%,-8%
C=CCn1c(SCC(=O)O)nc2sc(CC)cc2c1=O,?,11%,38%,0%
CNC(=S)N/N=C/c1cc(C)ccc1C,?,-15%,-18%,7%
COc1cc(C2NC(=O)NC(c3ccccc3)=C2C(C)=O)c(Br)c(Br)c1O (centres undefined),0.74µM*,-33%,1.3µM*,1%
CCOC(=O)c1cc2c(ccn2C)n1CC(=O)N1CCC(Cc2ccccc2)CC1,?,0%,10µM*,-5%
COc1ccccc1CCNC(=O)C(=O)NCC(c1ccco1)S(=O)(=O)c1ccc(C)cc1 (centres undefined),.,14µM*,.,.
CCOC(=O)c1cccc(NC(=O)c2ccc(NC(=O)C3CCCO3)cc2)c1 (centres undefined),7.4µM*,-10%,?,-3%
SMILES,Pf growth 96h,Sm TGR inh,Pf growth 48h,SARS PLP yeast
CC(=O)c1ccc(OCc2cc(C(=O)N3CC[C@@H]4CCCC[C@H]4C3)no2)cc1,17%,13µM*,0%,-6%
CCOc1cc(Br)cc(C2NC(=O)c3c(sc4c3CCN(C)C4)N2)c1O (centres undefined),.,-28%,.,.
CC(C)(C)n1nnnc1C(c1cccnc1)N(Cc1ccccc1)Cc1cccs1 (centres undefined),0.17µM*,-1%,0.83µM*,-23%
CN1C/C(=C/c2ccncc2)C(=O)/C(=C/c2ccncc2)C1,?,?,2.6µM*,-7%
Cc1ccccc1/C=N/Nc1nc2ccccc2[nH]1,-35%,-3%,?,-10%
O=C(O)c1cccc(NC(=S)NC(=O)c2ccncc2)c1,9.3µM*,32µM*,32%,1%
C=CCn1cc(C(=O)c2cc(Br)ccc2O)cc(C#N)c1=O,?,-34%,?,-1%
O=C(c1cc(C2CC2)on1)N1CCN(C(c2ccccc2)c2ccccc2)CC1,-10%,0%,2%,-6%
O=C(NCCc1ccc(Cl)cc1)C(=O)NCC(c1cccs1)S(=O)(=O)c1ccccc1 (centres undefined),.,-35%,.,.
CCOc1ccccc1N(CC)C(=O)c1noc2c1COc1ccc(C)cc1-2,.,5%,.,.
CCCCn1c(=O)c2oc3ccccc3c2n(CC(=O)Nc2cccc(Cl)c2C)c1=O,.,1%,.,.
Cc1ccc(CCC(=O)Nc2ccc(C)c(C)c2)o1,37%,-27%,38%,-4%
CCOP(=O)(Cc1ccc(C(C)(C)CC(C)=O)o1)OCC,24%,16µM*,2%,2%
Cc1cccc(C)c1NC(=O)CSCc1cnn(-c2ccccc2)c1-n1cccc1,.,-10%,.,.
CCOC(=O)Cc1csc(NC(=O)Nc2ccc(OC(F)(F)F)cc2)n1,9.3µM*,10%,12µM*,0%
CCOC(=O)c1cccc(NC(=O)Cc2ccc(NC(=O)N3CCCCc4ccccc43)cc2)c1,.,2%,.,.
CN(Cc1cccc(F)c1)CC(O)COCc1ccccc1Cl (centres undefined),?,12%,-12%,-3%
COc1cccc(NC(=O)c2ccco2)c1,-27%,-6%,144%,-13%
CCOc1ccccc1NC(=O)C1CCCN1S(=O)(=O)c1ccccc1C(F)(F)F (centres undefined),?,-3%,8.3µM*,0%[6.58 µM]
COc1ccc2nc3sc(C(=O)NCCN4CCc5ccccc5C4)cc3cc2c1,?,-2%,9.3µM*,8%
CC(C)[C@H](NC(=O)c1ccccc1F)C(=O)OCC(=O)NC1CC1,.,.,.,3%
CCOC(=O)c1c(NC(=O)CSc2cn(CCNC(=O)c3ccccc3OC)c3ccccc23)sc2c1CCCC2,.,-3%,.,.
COc1cc(SC)ccc1C(=O)N(CC(=O)Nc1ccccc1Br)Cc1ccco1,?,?,?,-16%
COc1cccc(-n2ccnc2SCC(=O)Nc2cccc3ccccc23)c1,.,-9%,.,.
Cc1ccc(C)c(OCCn2c(=O)c3c(ncn3C3CCCC3)n(Cc3ccccc3)c2=O)c1,2.6µM*,-10%,12µM*,-23%
O=C(CNc1ccc2ccccc2c1)N/N=C/c1ccc([N+](=O)[O-])o1,3.3µM*,-35%,9.3µM*,-11%
Cc1ccccc1S(=O)(=O)c1c(C)cc(C)n(C(C)C)c1=O,?,10%,-21%,4%
O=C(NCCc1ccc(F)cc1)c1ccc(Cl)c(S(=O)(=O)N2CCOCC2)c1,12µM*,3%,9.3µM*,-6%

# High-throughput results: PubChem BioAssay, National Center for Advancing Translational Sciences (NCATS)
